# According to PubChem BioAssay AID1159580 (chemical genetic matrix, 2015):
# Screen size: about 5,500 compounds; about 2,000 (36%) were called active. Roughly 18% stayed inconclusive and do not appear here. This is one part of the list. Unmarked numbers belong to inactive results. Rule as the data show it: active = normalized growth mostly below about 0.91 (no sharp cut-off); inconclusive = no clear call, values can overlap the other calls; inactive = mostly above about 0.92.
# Test: chemical genetic growth profiling, strain panel (AID 1159580);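 also: tested at 20 µM; growth read once vehicle control cultures reached saturation at 30 °C; 1 = growth at the plate median or of vehicle wells; lower values mean less growth of the strain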
# Settings: growth OD
smiles,measurement,setting,value
CCc1nc(N)nc(N)c1-c1ccc(Cl)cc1,normalized growth,"S. cerevisiae deletion strains, locus YJR075W, strain HOC1, stronger effect = lower value",0.978
same,normalized growth,"S. cerevisiae deletion strains, locus YKL009W, strain mrt4, stronger effect = lower value",1.01
same,normalized growth,"S. cerevisiae deletion strains, locus YKL068W, stronger effect = lower value",1
same,normalized growth,"S. cerevisiae deletion strains, locus YKL085W, strain MDH1 (second series), stronger effect = lower value",1
same,normalized growth,"S. cerevisiae deletion strains, locus YKL085W, strain MDH1, stronger effect = lower value",1
same,normalized growth,"S. cerevisiae deletion strains, locus YKL160W, strain elf1, stronger effect = lower value",0.948
same,normalized growth,"S. cerevisiae deletion strains, locus YKL190W, strain CNB1, stronger effect = lower value",1.01
same,normalized growth,"S. cerevisiae deletion strains, locus YKR001C, strain vps1, stronger effect = lower value",0.985
same,normalized growth,"S. cerevisiae deletion strains, locus YKR026C, strain gcn3, stronger effect = lower value",1.2 [resistant] (active)
same,normalized growth,"S. cerevisiae deletion strains, locus YKR091W, strain srl3, stronger effect = lower value",0.977
same,normalized growth,"S. cerevisiae deletion strains, locus YLL001W, strain dnm1, stronger effect = lower value",0.942
same,normalized growth,"S. cerevisiae deletion strains, locus YLL026W, stronger effect = lower value",0.992
same,normalized growth,"S. cerevisiae deletion strains, locus YLL041C, strain sdh2, stronger effect = lower value",0.972
same,normalized growth,"S. cerevisiae deletion strains, locus YLR027C, strain aat2, stronger effect = lower value",0.984
same,normalized growth,"S. cerevisiae deletion strains, locus YLR039C, strain RIC1, stronger effect = lower value",1.09
same,normalized growth,"S. cerevisiae deletion strains, locus YLR058C, strain SHM2, stronger effect = lower value",1.01
same,normalized growth,"S. cerevisiae deletion strains, locus YLR102C, strain apc9, stronger effect = lower value",1
same,normalized growth,"S. cerevisiae deletion strains, locus YLR113W, strain HOG1, stronger effect = lower value",1.04
same,normalized growth,"S. cerevisiae deletion strains, locus YLR221C, strain rsa3, stronger effect = lower value",1
same,normalized growth,"S. cerevisiae deletion strains, locus YLR258W, strain gsy2, stronger effect = lower value",0.98
same,normalized growth,"S. cerevisiae deletion strains, locus YLR262C, strain YPT6 (second series), stronger effect = lower value",0.958
same,normalized growth,"S. cerevisiae deletion strains, locus YLR262C, strain YPT6, stronger effect = lower value",1.15
same,normalized growth,"S. cerevisiae deletion strains, locus YLR268W, strain sec22, stronger effect = lower value",0.968
same,normalized growth,"S. cerevisiae deletion strains, locus YLR320W, strain mms22, stronger effect = lower value",0.99
same,normalized growth,"S. cerevisiae deletion strains, locus YLR330W, strain CHS5, stronger effect = lower value",1.01
same,normalized growth,"S. cerevisiae deletion strains, locus YLR342W, strain FKS1 (second series), stronger effect = lower value",0.952
same,normalized growth,"S. cerevisiae deletion strains, locus YLR342W, strain FKS1, stronger effect = lower value",0.989
same,normalized growth,"S. cerevisiae deletion strains, locus YLR357W, strain rsc2, stronger effect = lower value",0.96
same,normalized growth,"S. cerevisiae deletion strains, locus YLR370C, strain arc18, stronger effect = lower value",0.972
same,normalized growth,"S. cerevisiae deletion strains, locus YLR371W, strain rom2, stronger effect = lower value",1.01
same,normalized growth,"S. cerevisiae deletion strains, locus YLR384C, strain iki3, stronger effect = lower value",0.964
same,normalized growth,"S. cerevisiae deletion strains, locus YLR418C, strain cdc73, stronger effect = lower value",0.939
same,normalized growth,"S. cerevisiae deletion strains, locus YML016C, strain PPZ1, stronger effect = lower value",0.999
same,normalized growth,"S. cerevisiae deletion strains, locus YML032C, strain rad52, stronger effect = lower value",0.952
same,normalized growth,"S. cerevisiae deletion strains, locus YML120C, strain ndi1, stronger effect = lower value",0.963
same,normalized growth,"S. cerevisiae deletion strains, locus YML124C, strain tub3, stronger effect = lower value",1
same,normalized growth,"S. cerevisiae deletion strains, locus YMR058W, strain fet3, stronger effect = lower value",0.988
same,normalized growth,"S. cerevisiae deletion strains, locus YMR078C, strain ctf18, stronger effect = lower value",0.998
same,normalized growth,"S. cerevisiae deletion strains, locus YMR125W, strain sto1, stronger effect = lower value",0.932
same,normalized growth,"S. cerevisiae deletion strains, locus YMR129W, stronger effect = lower value",0.976
same,normalized growth,"S. cerevisiae deletion strains, locus YMR205C, strain PFK2, stronger effect = lower value",0.956
same,normalized growth,"S. cerevisiae deletion strains, locus YMR223W, strain ubp8, stronger effect = lower value",0.996
same,normalized growth,"S. cerevisiae deletion strains, locus YMR231W, strain pep5, stronger effect = lower value",0.974
same,normalized growth,"S. cerevisiae deletion strains, locus YMR263W, strain SAP30, stronger effect = lower value",1.01
same,normalized growth,"S. cerevisiae deletion strains, locus YMR307W, strain GAS1, stronger effect = lower value",0.916
same,normalized growth,"S. cerevisiae deletion strains, locus YNL067W, strain RPL9B, stronger effect = lower value",0.999
same,normalized growth,"S. cerevisiae deletion strains, locus YNL071W, strain lat1, stronger effect = lower value",0.976
same,normalized growth,"S. cerevisiae deletion strains, locus YNL128W, strain TEP1, stronger effect = lower value",1.02
same,normalized growth,"S. cerevisiae deletion strains, locus YNL153C, strain GIM3, stronger effect = lower value",1.01
same,normalized growth,"S. cerevisiae deletion strains, locus YNL183C, strain NPR1, stronger effect = lower value",0.998
same,normalized growth,"S. cerevisiae deletion strains, locus YNL209W, strain ssb2, stronger effect = lower value",0.979
same,normalized growth,"S. cerevisiae deletion strains, locus YNL233W, strain BNI4, stronger effect = lower value",0.991
same,normalized growth,"S. cerevisiae deletion strains, locus YNL248C, strain rpa49, stronger effect = lower value",0.966
same,normalized growth,"S. cerevisiae deletion strains, locus YNL250W, strain rad50, stronger effect = lower value",1
same,normalized growth,"S. cerevisiae deletion strains, locus YNL271C, strain bni1, stronger effect = lower value",0.998
same,normalized growth,"S. cerevisiae deletion strains, locus YNL298W, strain CLA4, stronger effect = lower value",1
same,normalized growth,"S. cerevisiae deletion strains, locus YNL307C, strain MCK1, stronger effect = lower value",0.972
same,normalized growth,"S. cerevisiae deletion strains, locus YNL322C, strain KRE1 (second series), stronger effect = lower value",0.975
same,normalized growth,"S. cerevisiae deletion strains, locus YNL322C, strain KRE1, stronger effect = lower value",0.967
same,normalized growth,"S. cerevisiae deletion strains, locus YNR049C, strain mso1, stronger effect = lower value",0.968
same,normalized growth,"S. cerevisiae deletion strains, locus YNR052C, strain pop2, stronger effect = lower value",0.931
same,normalized growth,"S. cerevisiae deletion strains, locus YOL006C, strain TOP1, stronger effect = lower value",1.03
same,normalized growth,"S. cerevisiae deletion strains, locus YOL012C, strain htz1",0.833
same,normalized growth,"S. cerevisiae deletion strains, locus YOL147C, strain pex11, stronger effect = lower value",0.995
same,normalized growth,"S. cerevisiae deletion strains, locus YOR001W, strain rrp6, stronger effect = lower value",0.938
same,normalized growth,"S. cerevisiae deletion strains, locus YOR061W, strain CKA2, stronger effect = lower value",1.01
same,normalized growth,"S. cerevisiae deletion strains, locus YOR069W, strain VPS5, stronger effect = lower value",1
same,normalized growth,"S. cerevisiae deletion strains, locus YOR070C, strain gyp1, stronger effect = lower value",0.998
same,normalized growth,"S. cerevisiae deletion strains, locus YOR080W, strain dia2, stronger effect = lower value",0.951
same,normalized growth,"S. cerevisiae deletion strains, locus YOR083W, strain WHI5, stronger effect = lower value",0.936
same,normalized growth,"S. cerevisiae deletion strains, locus YOR106W, strain vam3, stronger effect = lower value",0.946
same,normalized growth,"S. cerevisiae deletion strains, locus YOR136W, strain idh2, stronger effect = lower value",1.01
same,normalized growth,"S. cerevisiae deletion strains, locus YOR144C, strain elg1, stronger effect = lower value",1.01
same,normalized growth,"S. cerevisiae deletion strains, locus YOR184W, strain ser1, stronger effect = lower value",0.979
same,normalized growth,"S. cerevisiae deletion strains, locus YOR231W, strain MKK1, stronger effect = lower value",1.02
same,normalized growth,"S. cerevisiae deletion strains, locus YOR265W, strain rbl2, stronger effect = lower value",0.976
same,normalized growth,"S. cerevisiae deletion strains, locus YOR270C, strain vph1, stronger effect = lower value",0.932
same,normalized growth,"S. cerevisiae deletion strains, locus YOR290C, strain snf2, stronger effect = lower value",0.896
same,normalized growth,"S. cerevisiae deletion strains, locus YOR316C, strain cot1, stronger effect = lower value",1
same,normalized growth,"S. cerevisiae deletion strains, locus YPL051W, strain arl3, stronger effect = lower value",0.981
same,normalized growth,"S. cerevisiae deletion strains, locus YPL055C, strain LGE1, stronger effect = lower value",1
same,normalized growth,"S. cerevisiae deletion strains, locus YPL078C, strain atp4, stronger effect = lower value",0.959
same,normalized growth,"S. cerevisiae deletion strains, locus YPL106C, strain sse1, stronger effect = lower value",0.956
same,normalized growth,"S. cerevisiae deletion strains, locus YPL240C, strain hsp82, stronger effect = lower value",0.98
same,normalized growth,"S. cerevisiae deletion strains, locus YPL241C, strain CIN2, stronger effect = lower value",1.01
same,normalized growth,"S. cerevisiae deletion strains, locus YPL256C, strain CLN2, stronger effect = lower value",1.09
same,normalized growth,"S. cerevisiae deletion strains, locus YPR119W, strain clb2, stronger effect = lower value",1
same,normalized growth,"S. cerevisiae deletion strains, locus YPR141C, strain kar3, stronger effect = lower value",1
same,normalized growth,"S. cerevisiae deletion strains, locus YPR163C, strain tif3, stronger effect = lower value",0.996
same,normalized growth,"S. cerevisiae deletion strains, locus YPR167C, strain met16, stronger effect = lower value",1.01
same,normalized growth,"S. cerevisiae deletion strains, strain wtn01, stronger effect = lower value",0.975
same,normalized growth,"S. cerevisiae strains, strain wild type, stronger effect = lower value",1
